# DT40 TDP1 no CPT: qHTS for Inhibitors of human tyrosyl-DNA phosphodiesterase 1 (TDP1): qHTS in cells in absence of CPT. DT40 Tdp1-/- hTDP1 cells, no CPT, ATP luminescence, 48 h. Potency, µM (series often up to 46.2 µM), most hits filed as inhibitors. hit rate 15% among 420,000; further: nearly all actives have a fitted effect of over 55% in size
#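 Chicken DT40 Tdp1-/- cells stably complemented with human TDP1 were seeded at 400 cells/well with DMSO in place of 20 nM camptothecin. After compound pinning, cells grew at least 48 hr at 37 °C; viability read by CellTiter-Glo luminescence.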
# TDP1 cell CPT: DT40-hTDP1 cell growth loss with CPT | AID 686979 | chicken DT40 Tdp1-/-;hTDP1 cells + 20 nM CPT, ATP luminescence, 48 h | hit rate 12% among 420,000 | Potency, µM (highest dose often 46.2 µM), usual class: inhibitors; further: nearly all actives have a fitted effect of over 55% in size
#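 Cell growth measured by CellTiter-Glo luminescence after a minimum 48 h, 37 C compound exposure with 20 nM CPT in Tdp1-knockout DT40 cells stably expressing hTDP1, seeded 400/well; qHTS titration format.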
# ALOX12 inh: blocks human arachidonate 12S-lipoxygenase; hit rate 1.1% among 580,000; P18054; purified 12hLO, xylenol orange hydroperoxide absorbance; Potency, µM (highest dose often 108 µM), most hits filed as inhibitors
#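 Purified human 12hLO (150 nM final) in 25 mM Hepes, 0.01% Triton X-100, pH 7.0 was preincubated 15 min at room temperature with compound. Then 40 uM arachidonic acid was added, 30 min. Hydroperoxide was read by Fe-XO absorbance ratio 573/405 nm.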
# VP16 counter: inhibits Gal4-VP16 luciferase reporter, ROR gamma counter-screen; Drosophila S2 Gal4-VP16 UAS-luciferase, luminescence, 20 h; Potency, µM (series often up to 53.6 µM), actives largely listed as inhibitors; hit rate 3.5% among 310,000;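 further: Gal4-VP16 expression switched on by copper sulfate through the metallothionein promoter; nearly all actives have a fitted effect of over 50% in size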
# ELG1 DNA repair: ELG1-dependent DNA repair inhibition. HEK293T ELG1-luciferase reporter, luminescence, 16 h; DNA damage induced by 5-fluorouridine. Potency, µM (titrated, usually from 46.1 µM), most hits filed as inhibitors. hit rate 2.3% among 330,000. AID 504467; further: nearly all actives have a fitted effect of over 55% in size
#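 Step one: seed 2,000 cells per well. Step two: pin-transfer compound or DMSO alongside 5-fluorouridine. Step three: incubate 16 hr, 37 °C, 5% CO2. Step four: add ONE-Glo, wait 30 min, read luminescence.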
# RORg inh: blocks mouse ROR gamma transcriptional activity; Potency, µM (highest dose often 53.6 µM), hits mostly inhibitors; Drosophila S2 Gal4-RORgamma UAS-luciferase reporter, 20 h; AID 2551; hit rate 5.4% among 310,000; further: nearly all actives have a fitted effect of over 60% in size
# Target sequence (P51450 whole entry, looked up, the tested form may be a part): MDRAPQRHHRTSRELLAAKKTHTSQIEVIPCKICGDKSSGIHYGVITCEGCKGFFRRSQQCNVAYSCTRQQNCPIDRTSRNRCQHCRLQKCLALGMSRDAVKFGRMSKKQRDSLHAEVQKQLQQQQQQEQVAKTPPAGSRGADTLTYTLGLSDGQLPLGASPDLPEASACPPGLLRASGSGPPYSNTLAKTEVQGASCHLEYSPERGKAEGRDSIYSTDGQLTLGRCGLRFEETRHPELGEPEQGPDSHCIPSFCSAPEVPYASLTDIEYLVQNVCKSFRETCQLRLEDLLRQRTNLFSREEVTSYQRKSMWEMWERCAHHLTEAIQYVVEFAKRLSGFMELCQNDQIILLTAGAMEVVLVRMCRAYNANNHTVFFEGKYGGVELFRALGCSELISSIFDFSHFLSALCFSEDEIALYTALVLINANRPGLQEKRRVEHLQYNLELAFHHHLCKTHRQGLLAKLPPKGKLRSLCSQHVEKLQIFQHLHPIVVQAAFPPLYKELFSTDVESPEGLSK
#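 In this cell-based reporter format, copper sulfate (700 uM final) drives Gal4–ROR gamma fusion expression from a metallothionein promoter in Drosophila Schneider cells; compounds preincubated 1 hr, reporter read after 20 hr at ambient temperature.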
# Numbers stand for hits; - = inactive; ? = inconclusive; . = no result shown; ! = not confirmed by another sample; [ ] = remark or other dose. Most compounds without a hit are left out; they make up all but 15% or so of the library. The call rests on the fitted dose curve; in most records, active means well fitted curve in the direction sought with a large enough effect; inconclusive means small, poorly fitted or top-dose-only effect, or another doubt; inactive means no such curve, though single readings can be large; an effect the other way counts as inactive or inconclusive.
SMILES,DT40 TDP1 no CPT,TDP1 cell CPT,ALOX12 inh,VP16 counter,ELG1 DNA repair,RORg inh
O=C(c1cccc(S(=O)(=O)N2CCCC2)c1)N1CCN(c2ccccc2)CC1,?,?,-,-,?,-
CCOc1cc(C)c(CN2CCC3(C2)CN(C)C(=O)O3)cc1C(C)C (centres undefined),.,.,-,.,.,.
Cc1cc(C(=O)N/N=C\c2ccc(COc3ccc([N+](=O)[O-])cc3)o2)ccc1[N+](=O)[O-],?,?,-,?,-,11µM
CC(=O)NC(=S)Nc1ccc(-c2nc3ccc(C)cc3s2)cc1,?,?,-,1.8µM,?,0.5µM
O=C(OCc1nc2ccc(Cl)cc2n1CCO)c1ccccc1,-,-,-,?,-,-
CCc1nc(SCC(=O)Nc2ccc3c(c2)OCCO3)c2oc3ccccc3c2n1,26µM,?,-,-,-,-
COC(=O)c1ccc(NC(=O)CC2C(=O)N(c3ccccc3)C(=O)N2C2CCCC2)cc1 (centres undefined),16.4µM,?,?,.,.,.
CCCn1c(SCC(=O)c2ccc3c(c2)NC(=O)CO3)nc2ccccc21,9.2µM,10µM,-,?,-,?
CCn1c(SCC(=O)NNC(=S)Nc2ccc(C)cc2)nnc1-c1ccc(Cl)cc1,?,?,-,1.4µM,-,3.5µM
COc1ccc(OC)c(/C=C2\SC(N3CCCCC3)=NC2=O)c1,5.8µM,7.3µM,?,-,?,-
Cc1cc(C(C)(C)C)cc(S(=O)(=O)NCCc2ccncc2)c1C,?,?,-,-,-,-
CCn1c(SCc2nc(-c3ccccc3OC)no2)nnc1-c1ccco1,.,.,-,.,.,.
CCOC(=O)C/C(=N\Nc1ncnc2ccccc12)c1ccccc1,?,?,-,6.3µM,-,6.3µM
O=C(Nc1ccccc1)O[C@@H]1C[C@H]2CCCC(=O)N3CC[C@@H](C1)[C@@H]23,-,?,-,.,.,.
O=C(Nc1ccc(Oc2ccccc2)cc1)c1cccc(CN2CCCC2=O)c1,.,.,-,.,.,.
N#C/C(=C\Nc1ccc2c(c1)OCCO2)c1nc(-c2ccccc2)cs1,?,?,-,-,-,-[10 µM]
COCCn1nnnc1CN(Cc1ccco1)Cc1cc2cc3c(cc2[nH]c1=O)OCO3,-,?,-,-,-,-
O=S1(=O)CCOC[C@H](CC2CCCCC2)N1Cc1ccc(Cl)cc1,3.5µM,2.8µM,-,-,-,-
Cc1nc(SCc2ccc(O)c([N+](=O)[O-])c2)n[nH]1,-,?,?,-,-,-
CCCCc1ccc(NC(=S)NCCN2CCOCC2)cc1,-,-,-,?,-,10µM
CCN(CC)S(=O)(=O)c1ccc(NC(=O)C2CCCN(C(=O)c3ccc(Cl)cc3)C2)cc1 (centres undefined),23µM,16µM,?,-,18µM,-[10 µM]
O=C(CSc1nc(-c2ccc(F)cc2)[nH]c1-c1ccc(F)cc1)Nc1ccc2c(c1)OCCO2,10.3µM,10.3µM,-,.,.,.
COc1cccc(NC(=O)C2CCCN(S(C)(=O)=O)C2)c1 (centres undefined),-,-,?,-,-,-
Cc1ccc(NC(=O)CSc2nc3ccc(Nc4nc(N5CCOCC5)nc(N5CCOCC5)n4)cc3s2)cc1,18.4µM,?,-,-,?,?
O=C(NC(=S)Nc1ccccc1N1CCCCC1)c1ccco1,?,14.6µM,?,3.98µM,?,3.16µM
SMILES,DT40 TDP1 no CPT,TDP1 cell CPT,ALOX12 inh,VP16 counter,ELG1 DNA repair,RORg inh
Cc1ccc(CN2CCSc3ccc(C(=O)N4CCN(c5ncccn5)CC4)cc32)cc1,16µM,21µM,.,?,?,-
CCN(CC)C(=O)CSc1ncnc2sc(C)c(C)c12,-,-,-,-,?,?
CC(C)(C)c1cc(NCc2ccccn2)n2ncc(-c3ccccc3)c2n1,4.6µM,2.6µM,-,1.4µM,-,0.45µM
CCn1ncc(N2CCC(NC(=O)CC3CCCC3)CC2)cc1=O,.,.,-,.,.,.
COc1cc(/C=N/NC(=O)c2cc3c(ccc4ccccc43)o2)cc(OC)c1O,.,.,-,?,?,?
CN(C)S(=O)(=O)c1ccc(S(=O)(=O)N2CCCC(C(=O)NC3CC3)C2)cc1 (centres undefined),?,-,-,-,?,-
COC(=O)c1sc(=S)n(-c2cc(F)ccc2F)c1N,?,14.6µM,?,-,-,-
COc1cc(Cl)ccc1C(=O)N[C@@H]1CN(c2ncccn2)C[C@H]1CN(C)C,.,.,-,.,.,.
Cc1ccc(S(=O)(=O)N2CC=C(C(=O)NCc3ccc(F)cc3)CC2)cc1,.,.,-,-,-,-
CC(C)(C)c1ccc(-c2nc(SCCOc3ccc(Cl)cc3)n3[nH]c(=O)cc3n2)cc1,-,18.4µM,-,.,.,.
O=C(CSc1nc2ccccc2o1)Nc1ccc2ccccc2c1,.,.,-,.,.,.
CSc1ccccc1C(=O)Nc1nc(-c2nc3ccccc3s2)cs1,.,.,-,.,.,.
COc1cc(CCC(=O)Nc2cnc3ccccc3c2)cc(OC)c1OC,?,-,-,-,?,-
CN(C)CCCN1c2ccccc2Sc2ccc(C(F)(F)F)cc21,24µM,?,?,-,-,-
c1ccc2c(c1)ncn2-n1cccc1,.,.,-,.,.,.
Cc1ccc(C(=O)N2CCc3sc(C(=O)NCc4ccc(C)o4)cc3C2)cc1,.,.,-,.,.,.
O=S(=O)(c1cccc2ccccc12)N1CCN(c2ccc(F)cc2)CC1,.,.,-,.,.,.
Cn1nnnc1SC1=CS(=O)(=O)c2ccccc21,.,.,-,.,.,.
Cc1cc2nc(-c3cccc(NC(=O)c4cc([N+](=O)[O-])ccc4N4CCOCC4)c3)oc2cc1C,.,.,-,.,.,.
Cc1ccc(CNC(=O)c2nnn(CC(=O)Nc3cc(C)ccc3C)c2N)cc1,-,-,-,.,.,.
CCC(C)Nc1nc(C)nc2c1oc1ccccc12 (centres undefined),16µM,18µM,?,?,?,-
CC(=O)C1C(C)CC2C3CCC4CC(=O)CCC4(C)C3CCC21C (centres undefined),21µM,?,-,.,.,.
CCS(=O)(=O)N(C1CC1)C1CCOC2(CCN(C(=O)Cc3ccccc3)CC2)C1 (centres undefined),.,.,-,.,.,.
Cc1ccc(-n2ncc3c(=O)[nH]c(SCC(=O)N4CC(=O)Nc5ccccc54)nc32)cc1,-,-,-,.,-,.
COc1ccc(CN2C(=O)CN(C3CCCCCC3)C(=O)C2c2ccc(OC)c(OC)c2)cc1 (centres undefined),-,?,-,-,-,-
O=C1c2ccccc2-c2cc([N+](=O)[O-])c([N+](=O)[O-])cc21,0.501µM,0.398µM,.,.,.,.
O=C(NN1C(=O)c2ccccc2NC1c1ccccn1)c1ccccc1 (centres undefined),?,16.4µM,-,-,-,?
CC(=O)NC(c1cccc(F)c1)c1nc(-c2cccc(C(C)C)c2)cs1 (centres undefined),21µM,26µM,-,.,.,.

# Screening results as filed in PubChem BioAssay.
